# In the supplement of paper PMC8728848:
# This is one part of a sample in which the strongest signals are shown more often than they occur.
# B1: AT1G80310(18) (Arabidopsis thaliana), Q0WP36 (protein)
# chain: METTTTPLLPGDRSRCGWLRRRLRLKNPLSSELSGAVGDLGTFIPIVLTLTLVSNLDLSTTLIFTGFYNIATGLLFDIPMPVQPMKSIAAVAVSESPHLTPSQIAAAGASTAATLLLLGATGAMSFLYNIIPLPVVRGVQLSQGLQFAFTAIKYVRFNYDTATLKPSSSPRIWLGLDGLILALAALLFIILSTGSGNDREAEDGDLAETSSNESQSRRRRLRLLSSIPSALIVFALGLVLCFIRDPSIFKDLKFGPSKFHILRISWDDWKIGFLRAAIPQIPLSVLNSVIAVCKLSNDLFDKELSATTVSISVGVMNLIGCWFGAMPVCHGAGGLAGQYRFGARSGLSVIFLGIGKLIVGLVFGNSFVRILSQFPIGILGVLLLFAGIELAMASKDMNSKEDSFIMLVCAAVSMTGSSAALGFGCGVVLYLLLKLRTLDCSSVTLFSRSSDESQVDSEAAPRDV
# Columns and labels:
# Assay in all cases: glycan array binding signal (z-score within array); higher = stronger binding
# Details in all cases: glycan notation: IUPAC condensed, linker removed
# [1] = target: Fuc(a1-2)Gal(b1-3)GalNAc(a1-3)[Fuc(a1-2)]Gal(b1-4)GlcNAc
# How it was run: (§1)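 The binding signal is a Z-score computed within each array. Data were drawn from 3228 arrays in the Consortium for Functional Glycomics database, restricted to those with a known protein sequence. Scores were averaged over arrays of the same protein sequence at different concentrations or buffers, and over linkers, and negative values can be taken as non-binding.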
# [2] = target: Fuc(a1-2)Gal(b1-3)[Fuc(a1-4)]GlcNAc(b1-2)Man(a1-3)[Fuc(a1-2)Gal(b1-3)[Fuc(a1-4)]GlcNAc(b1-2)Man(a1-3)]Man(b1-4)GlcNAc(b1-4)GlcNAc
# How it was run: as §1
# [3] = target: Fuc(a1-2)Gal(b1-3)[Fuc(a1-4)]GlcNAc(b1-3)[Gal(b1-4)GlcNAc(b1-6)]Gal(b1-4)Glc
# How it was run: as §1
# [4] = target: Fuc(a1-2)Gal(b1-4)Fuc(a1-3)]GlcNAc(b1-2)Man(a1-3)[Fuc(a1-2)Gal(b1-4)[Fuc(a1-3)]GlcNAc(b1-2)Man(a1-6)]Man(b1-4)GlcNAc(b1-4)GlcNAc
# How it was run: as §1
# [5] = target: Fuc(a1-2)Gal(b1-4)GlcNAc(b1-2)Man(a1-3)[Fuc(a1-2)Gal(b1-4)GlcNAc(b1-2)Man(a1-6)]Man(b1-4)GlcNAc(b1-4)GlcNAc
# How it was run: as §1
# [6] = target: Fuc(a1-2)[Gal(a1-3)]Gal(b1-3)GlcNAc
# How it was run: as §1
# [7] = target: Fuc(a1-2)[Gal(a1-3)]Gal(b1-4)GlcNAc(b1-3)GalNAc
# How it was run: as §1
# [8] = target: Fuc(a1-2)[GalNAc(a1-3)]Gal(b1-3)GlcNAc(b1-3)GalNAc
# How it was run: as §1
# [9] = target: Fuc(a1-3)[Gal(b1-4)]Glc6S
# How it was run: as §1
# [10] = target: Fuc(a1-3)[Gal(b1-4)]GlcNAc(b1-6)GalNAc
# How it was run: as §1
# [11] = target: Fuc(b1-3)GlcNAc
# How it was run: as §1
# [12] = target: Gal(a1-2)Gal
# How it was run: as §1
# [13] = target: Gal(a1-3)Gal
# How it was run: as §1
# [14] = target: Gal(a1-3)Gal(b1-3)GlcNAc
# How it was run: as §1
# [15] = target: Gal(a1-3)Gal(b1-4)Glc
# How it was run: as §1
# [16] = target: Gal(a1-3)Gal(b1-4)GlcNAc(b1-2)Man(a1-3)[Gal(a1-3)Gal(b1-4)GlcNAc(b1-2)Man(a1-6)]Man(b1-4)GlcNAc(b1-4)GlcNAc
# How it was run: as §1
# [17] = target: Gal(a1-4)GlcNAc
# How it was run: as §1
# [18] = target: Gal(b1-3)GalNAc(b1-4)[Neu5Ac(a2-3)]Gal(b1-4)Glc
# How it was run: as §1
# [19] = target: Gal(b1-3)GlcNAc(b1-2)Man(a1-3)[GlcNAc(b1-4)][Gal(b1-3)GlcNAc(b1-2)Man(a1-6)]Man(b1-4)GlcNAc(b1-4)GlcNAc
# How it was run: as §1
# [20] = target: Gal(b1-3)GlcNAc(b1-3)GalNAc
# How it was run: as §1
# [21] = target: Gal(b1-3)[Fuc(a1-4)]GlcNAc(b1-2)Man
# How it was run: as §1
# [22] = target: Gal(b1-3)[Fuc(a1-4)]GlcNAc(b1-2)Man(a1-3)[Gal(b1-3)[Fuc(a1-4)]GlcNAc(b1-2)Man(a1-6)]Man(b1-4)GlcNAc(b1-4)[Fuc(a1-6)]GlcNAc
# How it was run: as §1
# [23] = target: Gal(b1-3)[GlcNAc(b1-6)]GalNAc
# How it was run: as §1
# [24] = target: Gal(b1-4)GlcNAc(b1-2)Man(a1-3)[Gal(b1-4)GlcNAc(b1-2)Man(a1-6)][GlcNAc(b1-4)]Man(b1-4)GlcNAc(b1-4)[Fuc(a1-6)]GlcNAc
# How it was run: as §1
# [25] = target: Gal(b1-4)GlcNAc(b1-2)Man(a1-6)Man(b1-4)GlcNAc(b1-4)GlcNAc
# How it was run: as §1
# [26] = target: Gal(b1-4)GlcNAc(b1-2)[Gal(b1-4)GlcNAc(b1-6)]Man(a1-6)[GlcNAc(b1-4)][Gal(b1-4)GlcNAc(b1-2)[Gal(b1-4)GlcNAc(b1-4)]Man(a1-3)]Man(b1-4)GlcNAc(b1-4)[Fuc(a1-6)]GlcNAc
# How it was run: as §1
# [27] = target: Gal(b1-4)GlcNAc(b1-3)Gal(b1-3)GalNAc
# How it was run: as §1
# [28] = target: Gal(b1-4)GlcNAc(b1-3)Gal(b1-3)GlcNAc
# How it was run: as §1
# [29] = target: Gal(b1-4)GlcNAc(b1-3)Gal(b1-4)GlcNAc(b1-3)Gal(b1-4)GlcNAc(b1-3)Gal(b1-4)GlcNAc(b1-2)[Gal(b1-4)GlcNAc(b1-3)Gal(b1-4)GlcNAc(b1-3)Gal(b1-4)GlcNAc(b1-3)Gal(b1-4)GlcNAc(b1-6)]Man(a1-6)[Gal(b1-4)GlcNAc(b1-3)Gal(b1-4)GlcNAc(b1-3)Gal(b1-4)GlcNAc(b1-3)Gal(b1-4)GlcNAc(b1-2)Man(a1-3)]Man(b1-4)GlcNAc(b1-4)[Fuc(a1-6)]GlcNAc
# How it was run: as §1
# [30] = target: Gal(b1-4)GlcNAc(b1-3)Gal(b1-4)GlcNAc(b1-3)GalNAc
# How it was run: as §1
binder,measurement,setting,value
B1,glycan array binding signal (z-score),[1],-0.505
same,glycan array binding signal (z-score),[2],-0.097
same,glycan array binding signal (z-score),[3],-0.71
same,glycan array binding signal (z-score),[4],4.04
same,glycan array binding signal (z-score),[5],3.83
same,glycan array binding signal (z-score),[6],2.6
same,glycan array binding signal (z-score),[7],-1.01
same,glycan array binding signal (z-score),[8],0.205
same,glycan array binding signal (z-score),[9],1.38
same,glycan array binding signal (z-score),[10],0.051
same,glycan array binding signal (z-score),[11],-0.095
same,glycan array binding signal (z-score),[12],0.558
same,glycan array binding signal (z-score),[13],3.63
same,glycan array binding signal (z-score),[14],3.82
same,glycan array binding signal (z-score),[15],-0.294
same,glycan array binding signal (z-score),[16],-0.855
same,glycan array binding signal (z-score),[17],0.748
same,glycan array binding signal (z-score),[18],-0.754
same,glycan array binding signal (z-score),[19],1.46
same,glycan array binding signal (z-score),[20],0.082
same,glycan array binding signal (z-score),[21],2.96
same,glycan array binding signal (z-score),[22],-0.645
same,glycan array binding signal (z-score),[23],0.239
same,glycan array binding signal (z-score),[24],4.28
same,glycan array binding signal (z-score),[25],-0.165
same,glycan array binding signal (z-score),[26],2.65
same,glycan array binding signal (z-score),[27],-0.393
same,glycan array binding signal (z-score),[28],1.15
same,glycan array binding signal (z-score),[29],-0.802
same,glycan array binding signal (z-score),[30],-0.75
